The nature of test [1]: qHTS for Inhibitors of the Functional Ribonucleoprotein Complex (vRNP) of Lassa (LASV) Arenavirus: LASV Primary Screen - GLuc reporter signal (AID 1347082; calls by dose curve; tested in HEK293 reporter line; note: nearly all actives have a fitted effect of over 60% in size; note: potency is the fitted concentration of half-maximal effect; for activity change, negative = inhibition: % is set by controls: 0 for no effect and ±100 for the full control effect). For orientation: qHTS replaces the single test concentration by a dilution series.
Test [2] can be described thus: qHTS for Inhibitors of the Functional Ribonucleoprotein Complex (vRNP) of Lassa (LASV) Arenavirus: Viability assay - alamar blue signal for LASV Primary Screen (AID 1347083; calls by dose curve; tested in HEK293 reporter line; note: nearly all actives have a fitted effect of over 80% in size; note: potency is the fitted concentration of half-maximal effect; for activity change, negative = reduced viability: % is set by controls: 0 for no effect and ±100 for the full control effect).
The target in test [3] is Nucleoprotein (Lymphocytic choriomeningitis virus (strain Armstrong)) (UniProt P09992). As to the kind of experiment: qHTS for Inhibitors of the Functional Ribonucleoprotein Complex (vRNP) of Lymphocytic Choriomeningitis Arenaviruses (LCMV): LCMV Primary Screen - GLuc reporter signal (AID 1347086). For activity change, negative = inhibition: % is set by controls: 0 for no effect and ±100 for the full control effect. Note: nearly all actives have a fitted effect of over 70% in size. Note: potency is the fitted concentration of half-maximal effect.
A short description of test [4]: Cytotoxicity counterscreen for inhibitors of SARS-CoV-2 cell entry (AID 1645845). Note: nearly all actives have a fitted effect of over 50% in size. The gist of the method: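 HEK293-ACE2 cells (Expi293F stably expressing human ACE2) seeded overnight, then compound for 1 h plus 48 h at 37C. Viability as ATP content by luminescence; normalized to wells with cells and media-only wells.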
A general note: A counterscreen serves to expose hits that act by an unwanted route or on another target.

The nature of test [5]: Inducers of the Endoplasmic Reticulum Stress Response (ERSR) in human glioma: Validation (AID 504836; active = well fitted curve in the direction sought with a large enough effect; an effect the other way counts as inactive or inconclusive; note: 0% is about no effect). In short, it runs like this: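 Stably transfected U87-MG glioma cells carrying a GRP78-based luciferase sensor; 16 h compound incubation. Luminescence end-point read 10 min after Bright-Glo addition at room temperature.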
Test [6] can be described thus: qHTS for Inhibitors of the Functional Ribonucleoprotein Complex (vRNP) of Lymphocytic Choriomeningitis Arenaviruses (LCMV): Viability assay - alamar blue signal for LCMV Primary Screen (AID 1347085; calls by dose curve; tested in HEK293 reporter line; note: % is set by controls: 0 for no effect and ±100 for the full control effect; nearly all actives have a fitted effect of over 80% in size).
The target of test [7] is Alpha-galactosidase (Coffea arabica) (UniProt Q42656). Nature of the test: Counterscreen for Glucocerebrosidase Inhibitors: qHTS Assay for Coffee Bean alpha-Galactosidase at pH 4.5 (AID 957; active = well fitted curve in the direction sought with a large enough effect; an effect the other way counts as inactive or inconclusive;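 note: plate controls were enzyme alone for no effect and no enzyme for full effect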). The gist of the method: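 Green coffee bean enzyme (2 nM final) was incubated with compounds (0.7 nM to 77 uM) and 4-methylumbelliferyl alpha-D-galactopyranoside (80 uM final) in 50 mM citric acid, 0.005% Tween-20, pH 4.5, 20 min at room temperature; AC50 from Hill fits.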

Test [8] shares this target. Nature of the test: Counterscreen for Glucocerebrosidase Inhibitors: qHTS Assay for Coffee Bean alpha-Galactosidase at pH 5.9 (AID 998; active = well fitted curve in the direction sought with a large enough effect; an effect the other way counts as inactive or inconclusive;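 note: plate controls were uninhibited enzyme for no effect and no-enzyme basal signal for full effect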). The gist of the method: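 Green coffee bean enzyme (2 nM) with 4-methylumbelliferyl alpha-D-galactopyranoside (80 uM) in 50 mM citric acid, 0.005% Tween-20, pH 5.9, 20 min at room temperature; compounds 0.7 nM–77 uM. Stopped at pH 10, fluorescence Ex365/Em440; Hill-fit AC50.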

A short description of test [9]: Primary qHTS for inhibitors of SARS-S pseudo-typed particle cell entry (AID 1479145). Note: % is set by controls: 0 for no effect and ±100 for the full control effect; nearly all actives have a fitted effect of over 45% in size.
A short description of test [10]: Primary qHTS for Huh7 cytotoxicity: counterscreen for inhibitors of MERS-S pseudotyped particle cell entry (AID 1479147). Particulars: outcome: dose series up to 57.1 µM unless noted.
The nature of test [11]: Primary qHTS for inhibitors of MERS-S pseudo-typed particle cell entry (AID 1479149). Note: nearly all actives have a fitted effect of over 60% in size.
The nature of test [12]: Primary qHTS for Vero E6 cytotoxicity: counterscreen for inhibitors of SARS-S pseudo-typed particle cell entry (AID 1479150). Particulars: outcome: dose series up to 57.1 µM unless noted.
The target of test [13] is Nuclear receptor subfamily 1 group I member 3 (Homo sapiens) (UniProt Q14994). As to the kind of experiment: Primary qHTS for antagonist of constitutive androstane receptor (CAR) against the NCATS DSHEA and TCM libraries (AID 1794836; active = well fitted curve in the direction sought with a large enough effect; an effect the other way counts as inactive or inconclusive;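 note: HepG2 cells stably expressing hCAR with CYP2B6 luciferase reporter stimulated by CITCO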). In short, it runs like this: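 HepG2-CYP2B6-hCAR cells, attached 5 h, given compounds plus CITCO agonist […], incubated 24 h at 37 C. Luciferase luminescence read, multiplexed with CellTiter-Fluor viability (Ex/Em 405/540 nm).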

Test [14] in a line: KB-8-5-11 P-gp reporter qHTS against the NCATS DSHEA and TCM libraries (AID 1919977; active = well fitted curve in the direction sought with a large enough effect; an effect the other way counts as inactive or inconclusive; note: 0% is about no effect). The gist of the method:
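Cells were seeded, allowed ~4 h to attach, dosed by pin tool (substance titrations), incubated ~72 h at 37C, then lysed with CellTiter-Glo for 30 min at room temperature before luminescence reading.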

Test [15] can be described thus: Confirmatory qHTS for activators (rescue) of SARS-CoV-2 Cytopathic Effect (CPE) (AID 1508606). Note: potency is the fitted concentration of half-maximal effect; nearly all actives have a fitted effect of over 70% in size.
Test [16] in a line: Primary qHTS to identify inhibitors of SARS-CoV-2 cell entry (AID 1645846). Note: nearly all actives have a fitted effect of over 45% in size. The settings on record: activity change, negative = inhibition: at 57.1 µM (top of the series) unless noted. The gist of the method: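 Data are normalized to wells receiving SARS-CoV-2-S pseudoparticles and those given bald particles. Entry signal was luciferase luminescence in stable hACE2 Expi293F cells, 48 hr post-infection, after 1 hr compound pretreatment.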

This is an account of results in PubChem BioAssay (NCATS).

Results filed as inconclusive are left out. Activity calls are given as the source filed them. Unless noted, calls come from the whole dose curve.

Sequence of Nucleoprotein (Lymphocytic choriomeningitis virus (strain Armstrong)) (P09992 whole entry, looked up): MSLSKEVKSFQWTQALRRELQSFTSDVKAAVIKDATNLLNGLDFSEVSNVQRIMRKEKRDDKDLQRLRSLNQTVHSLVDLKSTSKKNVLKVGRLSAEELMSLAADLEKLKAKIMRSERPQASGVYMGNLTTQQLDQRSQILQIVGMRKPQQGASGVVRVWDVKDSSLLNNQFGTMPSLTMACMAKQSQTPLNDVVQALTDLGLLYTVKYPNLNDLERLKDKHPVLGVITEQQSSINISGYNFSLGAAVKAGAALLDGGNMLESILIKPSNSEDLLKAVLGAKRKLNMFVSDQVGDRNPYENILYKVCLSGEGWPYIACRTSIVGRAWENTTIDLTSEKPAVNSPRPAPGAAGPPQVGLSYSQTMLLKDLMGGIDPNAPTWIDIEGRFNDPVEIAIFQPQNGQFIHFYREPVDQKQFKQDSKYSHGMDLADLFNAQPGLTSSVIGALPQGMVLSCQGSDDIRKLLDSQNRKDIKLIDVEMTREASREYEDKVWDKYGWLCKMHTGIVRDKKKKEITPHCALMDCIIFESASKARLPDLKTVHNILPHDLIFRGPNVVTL
Sequence of Alpha-galactosidase (Coffea arabica) (Q42656 whole entry, looked up): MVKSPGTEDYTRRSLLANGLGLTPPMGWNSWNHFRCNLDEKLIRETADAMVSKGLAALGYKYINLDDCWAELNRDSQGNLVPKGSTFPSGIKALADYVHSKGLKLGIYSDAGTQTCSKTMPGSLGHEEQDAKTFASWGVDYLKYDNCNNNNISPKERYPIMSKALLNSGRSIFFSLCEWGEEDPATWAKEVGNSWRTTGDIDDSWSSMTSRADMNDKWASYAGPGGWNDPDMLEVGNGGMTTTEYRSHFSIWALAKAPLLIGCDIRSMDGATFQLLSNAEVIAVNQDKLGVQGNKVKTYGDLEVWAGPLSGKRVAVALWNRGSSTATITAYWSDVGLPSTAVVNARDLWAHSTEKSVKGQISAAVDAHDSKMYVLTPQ
Sequence of Nuclear receptor subfamily 1 group I member 3 (Homo sapiens) (Q14994 whole entry, looked up): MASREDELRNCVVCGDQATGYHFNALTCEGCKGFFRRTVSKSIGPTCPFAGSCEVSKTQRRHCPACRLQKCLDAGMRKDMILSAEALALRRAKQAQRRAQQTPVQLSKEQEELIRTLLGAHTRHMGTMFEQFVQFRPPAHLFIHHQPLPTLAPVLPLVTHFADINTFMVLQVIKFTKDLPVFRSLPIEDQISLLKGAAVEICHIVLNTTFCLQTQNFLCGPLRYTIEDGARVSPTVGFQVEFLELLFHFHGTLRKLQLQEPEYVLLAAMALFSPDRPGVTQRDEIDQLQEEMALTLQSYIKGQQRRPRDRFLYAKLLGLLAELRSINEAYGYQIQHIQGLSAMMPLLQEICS

In the case of `Cc1ccc(NC(=O)Nc2cc(C(F)(F)F)ccc2F)cc1Nc1ccc2c(c1)NC(=O)C2=Cc1ccc[nH]1`, the Potency in [1] was 30.6 µM (active); in [2] it was 17.2 µM (active); in test [3], 27.3 µM (active).

As for `COc1cc2c(cc1OC)CN(CCc1ccc(NC(=O)c3cc(OC)c(OC)cc3NC(=O)c3cnc4ccccc4c3)cc1)CC2`, the Potency entry in test [1], in [3] and in [4] was “inactive” in each case. Further, the Potency in test [2] is 19.3 µM (active).

For the compound `CN(C)CCCc1cc(C(=O)Nc2ccc(-c3ccncc3)cc2)ccc1O`, the compound was classed as inactive in [5]. Also, the Potency result in test [1], in [2] and in test [6] was “inactive” in each case.

On to `CN(C)Cc1cccc(N=C(c2ccccc2)c2c(O)[nH]c3cc(C(=O)N(C)C)ccc23)c1`, for which the Potency entry in test [1], in test [3] and in [4] was “inactive” throughout. Also, the Potency in test [2] was 13.7 µM (active).

As for `CCCCC/C=C\C\C=C/C=C/C=C/[C@@H](O)[C@@H](O)CCCC(=O)O`, the activity change, negative = inhibition in [1] was -2.59% [at 0.757 µM] (inactive); in test [3] it was -32.8% [at 0.757 µM] (inactive). Besides, the activity change, negative = reduced viability in test [2] was 14.4% [at 0.757 µM] (inactive).

With `C=C1C2[C@H](OC(C)=O)[C@@H]3CC(=O)[C@]4(C)OC[C@@]3(C)[C@@]4(O)[C@@H](OC(C)=O)[C@H](OC(C)=O)[C@@]2(COC(=O)c2ccccc2)[C@@H](OC(C)=O)C[C@@H]1O` (stereo partly drawn), the Potency entry in [1], in test [2] and in test [3] was “inactive” in each case.

For the compound `NC(=O)c1c[nH]c2ccccc12`, the Potency result in test [1], in [2] and in test [3] was “inactive” in each case.

Regarding `CC(C)(C)NC(=O)[C@H]1CN(Cc2cccnc2)CCN1C[C@@H](O)C[C@@H](Cc1ccccc1)C(=O)N[C@H]1c2ccccc2C[C@H]1O`, the Potency entry in [1], in test [2] and in test [3] was “inactive” each time.

Turning to `CCN(CC)CCCCCCCCOC(=O)c1cc(OC)c(OC)c(OC)c1`, the compound was called inactive in [7] and in test [8]. The Potency result in test [1], in test [2] and in [6] was “inactive” throughout.

Regarding `COc1cc(C(=O)O[C@@H]2CC(C)=CC[C@@]3(C)CC[C@](O)(C(C)C)[C@H]23)ccc1O`, the Potency result in test [1], in [2] and in [3] was “inactive” each time.

As to `Nc1ncnc2c1ncn2[C@@H]1O[C@H](CO)C[C@@H]1O`, the Potency entry in test [1], in test [2] and in test [3] was “inactive” throughout.

On to `Cc1ncc(C[n+]2csc(CCO)c2C)c(N)n1`, for which the Potency result in test [1], in test [2], in test [3], in test [9], in test [11] and in [4] was “inactive” each time. The Potency result in test [13] is “inactive”. The outcome in test [10], in test [12] and in test [14] was inactive.

`CC(=O)/C=C/C1C(C)=CCC(C)C1(C)C` (stereo not drawn): the Potency entry in test [1], in test [2] and in test [3] was “inactive” in each case.

`CC(C)(N)c1ccc(-c2nc3ccccc3nc2-c2ccccc2)cc1`: the Potency entry in test [1] and in [3] was “inactive” throughout. The Potency in test [2] was 19.3 µM (active); in test [15], 10 µM (active). Besides, the activity change, negative = inhibition in test [16] is -19.6%.

For `Cc1cc(OCCCS(C)(=O)=O)cc(C)c1-c1cccc(COc2ccc3c(c2)OC[C@H]3CC(=O)O)c1`, the Potency result in test [1], in test [2] and in test [3] was “inactive” throughout.

Regarding `Cc1ccc2nc(NC(=O)CSc3nc4c(c(=O)n3-c3ccccc3)SCC4)sc2c1`, the figures for the Potency in test [1], in [2] and in test [3] were 19.3 µM (active), 17.2 µM (active) and 8.63 µM (active), respectively.

For the compound `COc1cc(Cl)cn2c(-c3cccc(NC4CNC4)n3)cnc12`, the Potency entry in test [1] and in [3] was “inactive” in each case. The Potency in test [2] is 21.7 µM (active).

Take `CCNC(=O)c1cc2c(-c3cc(OCCN4CCCC4)c(Cl)cc3Cl)nc(N)nc2s1`: the Potency in test [1] is 4.85 µM (active); in test [2] it was 4.32 µM (active); in test [3] it was 1.37 µM (active).

Turning to `COc1ccc(-c2cc3c(C)nc(N)nc3n(C3CCC(OCCO)CC3)c2=O)cn1` (stereo not drawn), the figures for the Potency in [1], in test [2] and in test [3] were 0.153 µM (active), 0.0544 µM (active) and 0.153 µM (active), respectively.

Regarding `COc1cc2ncn(-c3cc(OCc4ccccc4S(C)(=O)=O)c(C#N)s3)c2cc1OC`, the Potency result in [1], in test [3] and in test [4] was “inactive” each time. Also, the Potency in test [2] is 27.3 µM (active).

As to `CCCCCCCCCCCCCCCC(N)=O`, the activity change, negative = inhibition in test [1] is 1.8% [at 5.82 µM] (inactive); in test [3] it was -29.4% [at 5.82 µM] (inactive). Further, the activity change, negative = reduced viability in test [2] was 2.57% [at 5.82 µM] (inactive).
